Shn3 3UTR inh – reduces Shn3 3'UTR luciferase signal in osteoblasts; 0.52% of 360,000 active; inhibition, % at 12.5 µM; AID 588674; Clone20 osteoblast Shn3 3'UTR firefly luciferase, 24 h;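 active = mean inhibition of at least 75% with every replicate also reaching 75%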;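 note: 0% = median of neutral control wells and 100% = pilot-screen positive control compound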
LMP1 NFkB inh – Epstein-Barr LMP1 NF-kappaB reporter inhibition; LMP1-induced NF-kappaB luciferase reporter cells, luminescence; inhibition, % at 12.5 µM; 0.69% of 350,000 active; AID 504558; in the data active = inhibition above about 41%;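 note: 0% = neutral control wells and 100% = reference inhibitor control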
TRPM1 prom inh – MITF TRPM1 promoter inhibition in SK-MEL-5 cells; SK-MEL-5 TRPM1 promoter luciferase, 24 h; 0.83% of 330,000 active; inhibition, % at 12.5 µM;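 active = mean inhibition across replicates of 60% or more, whatever share of single replicates reaches that level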
TWEAK Fn14 block – inhibitors of TWEAK-Fn14 interaction signaling; TWEAK-stimulated Fn14 reporter cells, luciferase luminescence, 8 h; inhibition, % at 10 µM; 2% of 360,000 active; in the data active = inhibition above about 50%
HIF-2a inh – blocks HIF-2a reporter activity; 786-0 RCC cells HIF-2a reporter, luciferase luminescence, overnight; inhibition, % at 18.8 µM; 0.72% of 360,000 active; AID 624352;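 active = inhibition of the luminescence signal of 40% or more relative to plate controls, in a single-dose primary screen at 18.75 µM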
TROY NFkB inh – blocks TROY-dependent signaling in reporter cells | Q293 LMP1-TROYcd NF-kB luciferase reporter, 4 h | inhibition, % at 10 µM | 0.98% of 360,000 active | AID 1347056;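 active = compounds whose plate-normalised and pattern-corrected inhibition of the luciferase reporter signal at the single screening dose is 50% or more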
Mdm2-MdmX confirm – Mdm2/MdmX (human) interaction inhibition, confirmed; shares compounds with HIF-2a inh; SaOS-2 split-luciferase Mdm2/MdmX complementation, luminescence; inhibition, % at 8 µM; 99% of 740 active;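 active = mean inhibition of the luminescence signal across two replicates at or above 26 percent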
HIF-2a conf – HIF-2a inhibition, single concentration confirmation | AID 651580 | shares compounds with HIF-2a inh | inhibition, % at 18.8 µM | 56% of 1,800 active | 786-0 RCC cells, HIF-2a luciferase reporter luminescence, overnight;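 active = mean inhibition across four replicates of at least 40 percent at the single tested concentration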
HIF-1a counter – inhibits HIF-1a reporter, a counter-screen for HIF-2a inhibitors. shares compounds with HIF-2a inh. MiaPaCa-2 HIF-1a luciferase reporter, desferoxamine, overnight. inhibition, % at 18.8 µM. 72% of 1,800 active. AID 651589;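 active = mean inhibition of the reporter signal across four replicates at the single tested dose of 50% or more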
* = called active by the depositor; x = not tested or not shown. Most compounds without a hit are left out; they make up all but 3.4% or so of the library.

SMILES	Shn3 3UTR inh	LMP1 NFkB inh	TRPM1 prom inh	TWEAK Fn14 block	HIF-2a inh	TROY NFkB inh	HIF-2a conf	HIF-1a counter	others
CCS(=O)(=O)CCSc1nc2ccccc2o1	-3	-13	-1	-8	7	-11	x	x
FC(F)(F)c1cccc(Sc2nc(-c3ccccc3)nnc2C(F)(F)F)c1	x	5	35	18	44*	23	6	70*
CC(=O)OCC(=O)Nc1ccc([N+](=O)[O-])cc1Cl	8	0	-2	-2	10	17	x	x
CC(C)CNS(=O)(=O)c1ccc(S(=O)(=O)N2CCN(C3CCCC3)CC2)cc1	7	-1	12	9	16	3	x	x
CCN(CC(=O)Nc1c(F)cccc1F)C(=O)c1cccc(-n2cnnn2)c1	3	3	1	-8	1	5	x	x
COCCNC(=O)C1Cc2c(ccc3ccccc23)O1 (stereo not drawn)	-35	1	-8	-10	-37	16	x	x
CC(=O)Nc1ncnc2c1c(-c1ccc(Cl)cc1)nn2C(C)(C)C	34	18	5	5	48*	-7	43*	49
O=c1c(Cl)c(Cl)cnn1Cc1nnc(-c2ccccc2Br)o1	78	-107	95*	92*	96*	64*	73*	106*	Mdm2-MdmX confirm=101*
Cn1nnnc1N=N/C(=N/Nc1ccccc1)c1ccccc1	46	60*	9	-10	-74	-46	x	x	Mdm2-MdmX confirm=91*
Cc1ccccc1N1CCN(C(=O)c2ccccc2NC(=O)c2ccccc2C(=O)O)CC1	2	-5	-6	9	11	2	x	x
O=C(OCc1nnc(-c2ccccc2)o1)C1CC(=O)N(CCc2ccccc2)C1 (stereo not drawn)	-31	-4	-29	-23	-120	-32	x	x
CS(=O)(=O)c1nc(-c2ccc(Br)cc2)cc(-c2ccccc2)c1C#N	98*	3	6	39	97*	63*	20	100*	Mdm2-MdmX confirm=103*
S=C(N/N=C/c1ccc2ncccc2c1)Nc1ccccc1	20	23	21	38	48*	31	-24	63*
COc1cccc(NC(=O)c2nc(S(C)(=O)=O)ncc2Cl)c1	97*	-5	57	74*	68*	53*	65*	11	Mdm2-MdmX confirm=101*
Nc1nnnn1/N=C/C(Br)=C/c1ccccc1	97*	22	85*	75*	83*	11	30	104*	Mdm2-MdmX confirm=103*
COc1ccc(CNC(=O)CSc2nnc3c(n2)[nH]c2ccccc23)cc1	10	2	9	26	2	10	x	x
C/C(=N\Nc1cc(C)nc(-c2ccccc2O)n1)c1ccccc1O	-15	-13	-14	55*	-51	16	x	x	Mdm2-MdmX confirm=73*
COC(=O)c1ccc2c(c1)C(C)(C)C(/C=C/c1ccc(OC)c(OC)c1OC)=[N+]2C	88*	39	101*	32	95*	-9	88*	107*	Mdm2-MdmX confirm=103*
COC(=O)c1ccc(NC(=O)c2nc(S(=O)(=O)Cc3cccc(C)c3)ncc2Cl)cc1	95*	20	94*	72*	92*	76*	75*	94*	Mdm2-MdmX confirm=103*
O=C(O)Cn1cc(/C=C/[N+](=O)[O-])c2ccccc21	8	-1	3	-7	13	22	x	x
O=C(OCn1ncc(Cl)c(Cl)c1=O)c1ccccc1Cl	99*	86*	111*	104*	95*	73*	98*	106*
O=C(Nc1c(Cl)ccc2nsnc12)c1ccc([N+](=O)[O-])o1	76	-31	89*	20	60*	12	28	100*
O=C(NCCc1ccccc1)C(c1cccs1)N(C(=O)CCl)c1ccc(Cl)cc1 (stereo not drawn)	57	-4	86*	64*	92*	-22	97*	108*	Mdm2-MdmX confirm=103*
COc1ccc(-c2csc(NC(=O)CSc3nc4ccccc4c(=O)[nH]3)n2)cc1	-2	-9	1	-37	-38	41	x	x
CCCCN(CCCC)Cc1cc(=O)oc2cc(OC)c(Cl)cc12	14	x	x	11	7	-1	x	x
SMILES	Shn3 3UTR inh	LMP1 NFkB inh	TRPM1 prom inh	TWEAK Fn14 block	HIF-2a inh	TROY NFkB inh	HIF-2a conf	HIF-1a counter	others
CCOC(=O)c1c(NC(C)=O)sc2c(OCC(O)CN(CC)CC)c(Br)ccc12 (stereo not drawn)	-2	-28	8	-43	78*	-1	4	106*
O=C(OCn1ncc(Cl)c(Cl)c1=O)c1ccc(F)cc1	x	x	x	x	x	x	x	x	Mdm2-MdmX confirm=103*
Clc1cccc(Cc2c(-c3ccco3)nc3ccc(Br)cn23)c1	-5	x	x	46	24	6	x	x
Cc1nn(C)c(C)c1/C=N/NC(=O)C(C)(C)Oc1ccc(Cl)cc1	-6	-3	8	-16	11	-7	x	x
CCCCn1nc(C(=O)Nc2c(C)n(C)n(-c3ccccc3)c2=O)c2ccccc2c1=O	14	-19	7	10	13	-12	x	x
COc1ccc(C(=O)NNc2ccccc2)cc1	2	-15	-4	5	8	-8	x	x
C=CCNC(=S)N/N=C/c1cccc([N+](=O)[O-])c1	7	1	1	-2	-13	-19	x	x
Cc1cccc(-c2ccc3[nH]c4c(c3c2)CCN2C[C@@H]([C@H](C)OC(=O)Nc3ccccc3C)[C@@H](N(C)C(=O)Nc3ccccc3C)C[C@@H]42)c1	-9	-11	x	88*	56*	20	1	83*
Cn1nnnc1Sc1ncnc2scc(-c3cccc4ccccc34)c12	-4	5	34	60*	53*	29	68*	105*
CCc1ccccc1OCC(=O)Nc1cccc(S(=O)(=O)NC2=NCCC2)c1	7	-4	-11	-9	-26	-30	x	x

Screens: PubChem BioAssay, several laboratories
